Source: PubChem
proKLK7 act – proKLK7 zymogen activators, primary screen, biochemical, fluorescence intensity. Kallikrein-7 (Homo sapiens), P49862. purified proKLK7, EDANS-DABCYL substrate fluorescence; 100% is mature enzyme control, 0% vehicle. activation, % at 7 µM. actives 0.9% (n = 370,000);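 active means activation above the mean of all tested compounds plus 3 SD, computed per campaign excluding outliers beyond control limits, cut at about 13% in these data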
ADAM10 inh – human ADAM10 inhibitors, primary screen, biochemical, QFRET, HTS; Disintegrin and metalloproteinase domain-containing protein 10 (Homo sapiens), O14672; recombinant ADAM10, EDANS/DABCYL FRET peptide cleavage, 3 h; inhibition, % at 7 µM; actives 0.62% (n = 370,000);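 active means inhibition above a per-campaign cutoff equal to the mean of compounds falling between control-based bounds plus 3 SD, cut at about 20% in these data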
ADAM17 inh – ADAM17 inhibitors, primary screen, biochemical, QFRET. Disintegrin and metalloproteinase domain-containing protein 17 (Homo sapiens), P78536. recombinant ADAM17, EDANS/DABCYL FRET peptide cleavage. inhibition, % at 6.95 µM. actives 0.83% (n = 370,000). AID 720648, 2013;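 active means inhibition above the mean of compounds lying between control limits plus 3 SD, set per campaign, cut at about 8.5% in these data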
GRIN3A LBD mod – binders of NR3A ligand-binding domain, primary screen, biophysical, differential scanning fluorimetry, uHTS; Glutamate receptor ionotropic, NMDA 3A (GRIN3A) ligand-binding domain; NR3A LBD differential scanning fluorimetry, Tm shift; 0% = protein alone, 100% = glycine-bound protein; Tm shift relative to glycine control, % at 25 µM; actives 2.5% (n = 340,000); AID 1259313, 2017;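 active means melting temperature shift of at least 10% of the positive control shift, at one fixed dose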
rCAG RNA binder – binders of r(CAG) RNA repeats, primary screen, biochemical, fluorescence | r(CAG) RNA repeat, TO-PRO-1 dye displacement fluorescence | actives 1.3% (n = 370,000) | inhibition, % at 3 µM;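 active means inhibition above the plate cutoff, the mean of all test compounds on that plate plus 3 SD, cut at about 35% in these data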;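 further: higher means more dye released from RNA so lower well fluorescence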
AHR activator – AHR activators, primary screen, cell-based, luminescence, luciferase reporter, human; Aryl hydrocarbon receptor (Homo sapiens), P35869; AHR-responsive luciferase reporter cells; activation, % at 5 µM; actives 2.5% (n = 320,000); AID 2796, 2010; in the data active means activation above about 47%
Target sequence (P35869 whole entry, looked up): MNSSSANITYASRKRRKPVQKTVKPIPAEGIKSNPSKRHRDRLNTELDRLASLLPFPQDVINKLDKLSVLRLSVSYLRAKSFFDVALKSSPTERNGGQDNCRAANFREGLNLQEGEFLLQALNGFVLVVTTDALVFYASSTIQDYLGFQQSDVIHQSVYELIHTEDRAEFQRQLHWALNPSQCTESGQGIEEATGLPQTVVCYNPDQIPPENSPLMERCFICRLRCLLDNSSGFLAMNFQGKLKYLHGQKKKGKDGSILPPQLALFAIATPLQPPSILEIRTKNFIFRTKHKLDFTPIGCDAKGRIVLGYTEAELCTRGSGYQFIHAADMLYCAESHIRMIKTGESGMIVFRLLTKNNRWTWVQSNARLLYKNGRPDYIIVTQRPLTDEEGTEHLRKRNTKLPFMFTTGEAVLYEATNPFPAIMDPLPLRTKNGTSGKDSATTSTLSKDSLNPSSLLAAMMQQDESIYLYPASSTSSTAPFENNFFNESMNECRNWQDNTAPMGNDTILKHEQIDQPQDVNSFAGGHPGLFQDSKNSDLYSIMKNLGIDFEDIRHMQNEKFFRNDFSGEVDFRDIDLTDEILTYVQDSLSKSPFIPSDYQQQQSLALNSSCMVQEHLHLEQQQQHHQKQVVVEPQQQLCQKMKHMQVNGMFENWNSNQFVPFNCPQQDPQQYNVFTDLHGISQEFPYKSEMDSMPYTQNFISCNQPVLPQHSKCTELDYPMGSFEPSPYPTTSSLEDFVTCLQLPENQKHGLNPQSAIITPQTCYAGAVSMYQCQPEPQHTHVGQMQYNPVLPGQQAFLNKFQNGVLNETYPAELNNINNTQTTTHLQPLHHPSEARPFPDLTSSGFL
A number is an active result; – = inactive; · = not tested or not shown. A selection: hits, their analogues and other compounds. The true share with any hit is near 7%.

SMILES	proKLK7 act	ADAM10 inh	ADAM17 inh	GRIN3A LBD mod	rCAG RNA binder	AHR activator
CC(C)c1c(C(=O)N/N=C/c2cccc(OCc3ccccc3)c2)nnn1-c1nonc1N	–	–	–	24.0	–	–
NNc1nc(Nc2ccccc2)nc(Nc2ccccc2)n1	–	–	–	–	–	81
CN(CCN(C)C(=O)c1[nH]cnc1C(=O)Nc1ccccc1)C(=O)c1[nH]cnc1C(=O)Nc1ccccc1	–	–	–	–	–	47
COc1cc(/C=N/NC(=O)c2ccccc2O)ccc1OCC(=O)Nc1ccccc1	–	–	–	37	–	–
N#Cc1ccc(OC[C@@H](O)CN2CCC(C(O)(c3ccccc3)c3ccccc3)CC2)cc1F	–	–	–	·	–	·
CCc1ccc(-c2nc(NC(=O)c3ccc(OCC(=O)Nc4ccc(F)cc4)c(OC)c3)sc2C)cc1	–	–	–	–	–	–
CC(C)NC(=S)N/N=C/C1=CCC2CC1C2(C)C (configuration not stated)	–	–	–	–	–	–
Cc1nc2sccn2c(=O)c1S(=O)(=O)NCC1CCN(Cc2ccccc2Cl)CC1	–	–	–	12	–	–
CCOC(=O)c1sc(N(Cc2ccccc2)C(=O)COC(=O)c2ccc(O)cc2)nc1C	–	–	–	29	–	–
Cc1ccc(NC(=O)CSc2nc3c([nH]c4ccccc43)c(=O)n2C)cc1	–	–	–	–	–	59.9
Cc1ccc2nc(NC(=O)C3CCN(S(=O)(=O)c4cccs4)CC3)sc2c1	–	21	–	–	–	–
CC(C)(C)OC(=O)NCc1cc2c(cc1/C=C/S(=O)(=O)NC1CCCC1)OCO2	–	–	–	·	–	·
O=C(c1cc(-c2ccc(Cl)cc2)on1)N1CCOCC1	–	–	–	–	–	–
COc1ccc(NC(=O)c2nc[nH]c2C(=O)N(C)Cc2ccccc2)cc1	–	–	–	–	–	–
Cc1nn2c(-c3ccc(F)cc3)ccnc2c1Cl	–	–	–	–	–	58.2
Cc1cc(C)nc(Sc2nc(Nc3ccccc3)nc(Sc3nc(C)cc(C)n3)n2)n1	–	–	–	–	–	–
Nc1[nH]c(C(=O)c2ccc(Br)cc2)c(-c2ccccc2Cl)c1C(=O)NCCc1c[nH]c2ccccc12	–	–	–	·	–	·
CCOc1cc(/C=C2/C(=O)ON=C2C)cc(Br)c1O	–	–	–	21	–	–
Cc1c(C(=O)N/N=C/c2ccc(N(C)C)cc2)[nH]c2ccc(Cl)cc12	–	–	–	26.6	–	–
COC(=O)C1CN(C2CC2)CCS(=O)(=O)N1Cc1cn(Cc2ccc(F)cc2)nn1 (configuration not stated)	–	–	–	·	–	·
COc1ccccc1Cc1c(-c2ccc(OC)c(OC)c2)nc2ccc(Br)cn12	–	–	–	·	–	·
Cc1cccc(C)c1NC(=O)C1CCCN1S(=O)(=O)c1cccc2cccnc12 (configuration not stated)	–	–	–	·	–	·
O=C(Nc1nc2c(Cl)cccc2s1)c1ccc([N+](=O)[O-])o1	–	–	–	–	–	–
COc1ccc(-c2cn[nH]c2-c2ccc(OCc3ccc(F)cc3)cc2O)cc1OC	–	–	–	16	–	–
CCN(CC(=O)NCc1cccs1)C(=O)/C=C/c1ccc(OC)cc1OC	–	–	–	–	–	–
SMILES	proKLK7 act	ADAM10 inh	ADAM17 inh	GRIN3A LBD mod	rCAG RNA binder	AHR activator
O=C(O)c1ccccc1OC(C(=O)Nc1cc(Cl)cc(Cl)c1)c1ccccc1 (configuration not stated)	–	–	–	23	–	–
CC(C)C[C@@H]1NC(=O)[C@H]2C[C@@]3(C)c4ccccc4N[C@H]3N2C1=O	–	–	–	·	–	·
CCSc1nc(=S)cc(C)[nH]1	–	–	–	10	–	–
COc1cccc(N(C)C(=O)[C@@H](C2CC2)[C@@H](O)c2ccc(Cl)cc2)c1	–	–	–	·	–	·
Cc1cc(C)cc(NC(=O)NC(C)C2CCCO2)c1 (configuration not stated)	–	–	–	–	–	–
COc1ccc(-c2csc(C(NC(C)=O)c3cccc(F)c3)n2)cc1 (configuration not stated)	–	–	–	·	–	·
COc1ccc(N2CCN(CCCNC(=O)Cc3ccc(C(F)(F)F)cc3)CC2)cc1	–	–	–	·	–	·
COc1cccc(COC(=O)c2cc(S(=O)(=O)N3CCCCC3)ccc2N2CCOCC2)c1OC	–	–	–	19	–	–
Cc1ccc(NC(=S)NNC(=S)Nc2ccc(C)cc2)cc1	–	–	–	30	–	·
CCCc1nc2ccccc2c(=O)n1/N=C/c1c(C)[nH]n(-c2ccc(C)cc2)c1=O	–	–	–	–	–	58.5
O=C(NNC(=O)c1cc2cc3ccccc3nc2s1)c1cccc(C(F)(F)F)c1	–	–	–	–	–	48.3
COc1ccc(Nc2nc(-c3cc4cccc(OC)c4oc3=O)cs2)cc1	–	–	–	16	–	–
CC(C)c1ccc(NC(=O)OC2CCC23CCC(c2ccccc2)CC3)cc1 (configuration not stated)	·	–	–	·	·	·
C[C@H](NC(=O)c1nc[nH]c1C(=O)NCC(=O)OCc1ccccc1)C(=O)OC(C)(C)C	–	–	–	–	–	–
O=C(Cn1nc(C(F)(F)F)c2c1CCCC2)Nc1ccc2c(c1)OCO2	–	–	–	–	–	50
CC(C)n1nc(Cc2cccc3ccccc23)c(C#N)c1N	–	–	–	–	–	62
CC(=O)Oc1c2occc2cc2ccc(=O)oc12	–	–	–	–	–	–
CC(C)(C)N(Cc1cn(Cc2ccccc2)nn1)S(=O)(=O)c1ccc(F)cc1Br	–	–	–	·	–	·
c1ccc(-c2noc(-c3cccnc3)n2)cc1	–	–	–	–	–	59
Cc1ccc(S(=O)(=O)NN2C(=O)/C(=C/c3cccc(F)c3)SC2=S)cc1	–	–	–	–	75	–
COC(=O)C1=C(C)N(C)C(=NCc2ccccc2)NC1c1ccc(F)cc1 (configuration not stated)	–	–	–	·	–	·
Cc1ccc(NC(=O)Cc2csc(-c3ccccc3)n2)cc1F	–	–	–	–	–	–
Cc1csc(=O)n1CC(=O)Nc1ccc(Cl)c(Cl)c1	–	–	–	–	–	–
C#CCOCCOCCOCCNc1nc(N2CCN(C(=O)CCCCCCCCCCNC(=O)[C@H](CCCCN)n3cc(CCCC(=O)O)nn3)CC2)nc(N2CCN(C(=O)CCCCCCCCCCNC(=O)[C@H](CCCN=C(N)N)n3cc(C[C@@H](C)CC)nn3)CC2)n1	·	·	·	23.2	·	–
O=C(Nc1ncccn1)c1ccc(Cl)c([N+](=O)[O-])c1	–	–	–	–	–	–
SMILES	proKLK7 act	ADAM10 inh	ADAM17 inh	GRIN3A LBD mod	rCAG RNA binder	AHR activator
O=C(Nc1ccc(N2CCOCC2)c(Cl)c1)c1ccccc1Cl	–	–	–	19	–	–
Cc1ccc(/C=C/c2onc(C)c2S(=O)(=O)N2CCC(C(=O)NC(C)(C)C)CC2)cc1	–	–	–	–	–	–
Cc1cccc(Cn2cc(COC(=O)N(C)Cc3ccccc3)nn2)c1	–	–	–	·	–	·
COc1ccccc1NS(=O)(=O)c1cc(NC(=O)c2ccc(Cl)nc2)ccc1Cl	–	–	–	16	–	–
N#Cc1cnc(Nc2ccc(F)cc2)nc1N	–	–	–	13	–	–
C=CCN1C(=O)[C@@H](CC(=O)NCc2ccc(C)o2)[C@]2(C(=O)OC)CCCCC=C12	–	–	–	·	–	·
